In the supplement of paper PMC6378613:

Compound: Cc1ccc(-c2ccc3c(ccc4sc5c(c43)NC[C@@H](C)NC5=O)n2)cn1
Assay: kinase activity remaining relative to vehicle control; higher = less inhibition
Description: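 In vitro radiometric kinase profiling of the MK2 inhibitor PF-3644022 at 0.1, 1 and 10 µM against a panel of kinases (MRC International Centre for Kinase Profiling, Dundee). Read-out is % kinase activity remaining relative to the vehicle control, mean of n=2.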

Sequence of UniProt Q9Y6E0 (Q9Y6E0 whole entry, looked up): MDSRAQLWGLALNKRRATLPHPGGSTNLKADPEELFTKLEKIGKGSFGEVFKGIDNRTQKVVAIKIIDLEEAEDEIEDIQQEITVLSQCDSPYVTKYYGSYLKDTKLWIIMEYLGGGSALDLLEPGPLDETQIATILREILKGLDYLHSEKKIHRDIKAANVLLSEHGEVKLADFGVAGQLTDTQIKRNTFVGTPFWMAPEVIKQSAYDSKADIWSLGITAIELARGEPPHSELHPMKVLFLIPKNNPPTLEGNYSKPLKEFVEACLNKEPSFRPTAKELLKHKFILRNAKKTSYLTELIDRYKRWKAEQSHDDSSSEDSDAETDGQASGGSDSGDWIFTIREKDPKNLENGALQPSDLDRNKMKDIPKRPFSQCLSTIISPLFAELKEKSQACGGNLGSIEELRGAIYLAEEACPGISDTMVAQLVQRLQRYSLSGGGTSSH
Sequence of UniProt Q15418 (Q15418 whole entry, looked up): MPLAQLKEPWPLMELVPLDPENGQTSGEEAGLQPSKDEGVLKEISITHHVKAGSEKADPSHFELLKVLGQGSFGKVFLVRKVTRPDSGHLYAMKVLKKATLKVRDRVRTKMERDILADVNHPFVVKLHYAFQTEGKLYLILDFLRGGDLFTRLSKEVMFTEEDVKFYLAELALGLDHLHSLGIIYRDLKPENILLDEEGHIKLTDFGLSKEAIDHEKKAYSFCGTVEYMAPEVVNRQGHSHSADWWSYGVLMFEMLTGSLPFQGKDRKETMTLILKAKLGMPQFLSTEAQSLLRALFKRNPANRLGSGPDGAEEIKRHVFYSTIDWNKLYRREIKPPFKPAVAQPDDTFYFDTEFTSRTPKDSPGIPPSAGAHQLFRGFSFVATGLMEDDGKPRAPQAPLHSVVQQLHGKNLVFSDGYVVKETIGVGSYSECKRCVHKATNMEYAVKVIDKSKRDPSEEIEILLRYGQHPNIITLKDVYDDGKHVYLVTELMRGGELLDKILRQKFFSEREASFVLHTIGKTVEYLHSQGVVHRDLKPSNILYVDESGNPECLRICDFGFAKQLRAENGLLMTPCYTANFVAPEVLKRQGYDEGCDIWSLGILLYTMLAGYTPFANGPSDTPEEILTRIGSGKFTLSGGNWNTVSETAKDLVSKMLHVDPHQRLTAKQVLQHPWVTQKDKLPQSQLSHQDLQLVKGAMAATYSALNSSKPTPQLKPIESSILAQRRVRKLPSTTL
Sequence of UniProt Q9NZJ5 (Q9NZJ5 whole entry, looked up): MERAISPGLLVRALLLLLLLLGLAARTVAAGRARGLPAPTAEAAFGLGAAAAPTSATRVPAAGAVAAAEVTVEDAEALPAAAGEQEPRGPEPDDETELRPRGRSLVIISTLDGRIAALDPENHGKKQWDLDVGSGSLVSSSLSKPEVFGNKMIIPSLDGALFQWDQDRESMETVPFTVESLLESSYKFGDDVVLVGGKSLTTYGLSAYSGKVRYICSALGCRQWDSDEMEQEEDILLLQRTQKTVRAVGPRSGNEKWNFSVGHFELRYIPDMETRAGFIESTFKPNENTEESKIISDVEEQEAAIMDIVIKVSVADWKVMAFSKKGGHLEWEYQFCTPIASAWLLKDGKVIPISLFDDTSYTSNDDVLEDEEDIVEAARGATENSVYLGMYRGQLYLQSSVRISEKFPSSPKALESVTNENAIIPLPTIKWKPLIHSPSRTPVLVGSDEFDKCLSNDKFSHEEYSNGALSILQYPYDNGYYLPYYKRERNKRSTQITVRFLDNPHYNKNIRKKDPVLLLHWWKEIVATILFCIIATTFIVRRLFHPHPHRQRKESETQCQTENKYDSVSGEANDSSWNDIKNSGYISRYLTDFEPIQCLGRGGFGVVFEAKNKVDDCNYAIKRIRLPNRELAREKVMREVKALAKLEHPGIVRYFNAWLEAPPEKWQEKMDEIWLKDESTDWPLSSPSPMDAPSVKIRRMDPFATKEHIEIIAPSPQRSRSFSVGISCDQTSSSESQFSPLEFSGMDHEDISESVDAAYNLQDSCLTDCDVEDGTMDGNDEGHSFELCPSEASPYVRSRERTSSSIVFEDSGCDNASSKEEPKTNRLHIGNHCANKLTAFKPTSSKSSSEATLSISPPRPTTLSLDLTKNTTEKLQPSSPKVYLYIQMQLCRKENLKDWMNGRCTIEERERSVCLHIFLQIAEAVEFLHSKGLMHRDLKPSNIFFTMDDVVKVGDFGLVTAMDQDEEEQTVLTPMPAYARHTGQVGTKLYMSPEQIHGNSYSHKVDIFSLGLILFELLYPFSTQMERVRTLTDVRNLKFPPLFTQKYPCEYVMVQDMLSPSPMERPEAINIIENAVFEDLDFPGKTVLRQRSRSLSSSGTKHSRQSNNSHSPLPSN
Sequence of UniProt O96017 (O96017 whole entry, looked up): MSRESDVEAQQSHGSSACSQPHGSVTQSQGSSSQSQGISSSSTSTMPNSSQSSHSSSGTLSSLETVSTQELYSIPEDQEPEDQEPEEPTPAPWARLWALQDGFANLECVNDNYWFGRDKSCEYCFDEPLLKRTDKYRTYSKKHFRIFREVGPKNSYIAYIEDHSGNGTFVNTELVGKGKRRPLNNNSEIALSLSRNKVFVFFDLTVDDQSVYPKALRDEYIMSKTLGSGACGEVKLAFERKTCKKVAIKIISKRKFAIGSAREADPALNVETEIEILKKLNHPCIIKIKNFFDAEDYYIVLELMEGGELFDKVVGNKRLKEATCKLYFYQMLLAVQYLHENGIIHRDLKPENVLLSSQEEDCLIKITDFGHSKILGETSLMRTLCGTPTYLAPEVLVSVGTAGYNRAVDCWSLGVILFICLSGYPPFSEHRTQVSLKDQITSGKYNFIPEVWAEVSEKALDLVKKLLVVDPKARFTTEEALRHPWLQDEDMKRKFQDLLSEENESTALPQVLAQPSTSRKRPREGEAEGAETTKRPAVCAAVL
Sequence of UniProt Q13188 (Q13188 whole entry, looked up): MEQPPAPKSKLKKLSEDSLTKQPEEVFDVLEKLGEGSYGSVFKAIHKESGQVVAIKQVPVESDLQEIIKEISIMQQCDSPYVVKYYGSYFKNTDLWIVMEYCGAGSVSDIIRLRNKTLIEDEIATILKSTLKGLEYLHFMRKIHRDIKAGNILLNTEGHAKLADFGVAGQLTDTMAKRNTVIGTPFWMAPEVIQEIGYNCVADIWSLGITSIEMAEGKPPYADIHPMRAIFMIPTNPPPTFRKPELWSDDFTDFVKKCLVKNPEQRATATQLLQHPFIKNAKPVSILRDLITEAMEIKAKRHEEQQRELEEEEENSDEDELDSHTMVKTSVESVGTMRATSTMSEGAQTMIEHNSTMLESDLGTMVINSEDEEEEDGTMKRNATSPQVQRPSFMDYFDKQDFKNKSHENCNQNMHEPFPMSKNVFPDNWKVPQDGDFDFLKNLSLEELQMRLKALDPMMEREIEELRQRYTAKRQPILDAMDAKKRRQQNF
Sequence of UniProt P45984 (P45984 whole entry, looked up): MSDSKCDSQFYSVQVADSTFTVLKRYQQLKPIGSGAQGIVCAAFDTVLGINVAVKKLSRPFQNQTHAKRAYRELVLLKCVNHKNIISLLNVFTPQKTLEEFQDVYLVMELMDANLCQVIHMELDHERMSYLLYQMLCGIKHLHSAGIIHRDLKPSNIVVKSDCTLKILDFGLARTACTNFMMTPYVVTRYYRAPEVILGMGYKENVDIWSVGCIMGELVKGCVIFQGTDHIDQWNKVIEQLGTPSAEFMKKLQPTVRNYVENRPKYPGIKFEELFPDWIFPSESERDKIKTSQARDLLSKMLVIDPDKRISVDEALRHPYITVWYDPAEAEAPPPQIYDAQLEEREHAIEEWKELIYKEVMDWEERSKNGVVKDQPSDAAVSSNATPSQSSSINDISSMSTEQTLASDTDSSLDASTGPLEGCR
Sequence of UniProt P12931 (P12931 whole entry, looked up): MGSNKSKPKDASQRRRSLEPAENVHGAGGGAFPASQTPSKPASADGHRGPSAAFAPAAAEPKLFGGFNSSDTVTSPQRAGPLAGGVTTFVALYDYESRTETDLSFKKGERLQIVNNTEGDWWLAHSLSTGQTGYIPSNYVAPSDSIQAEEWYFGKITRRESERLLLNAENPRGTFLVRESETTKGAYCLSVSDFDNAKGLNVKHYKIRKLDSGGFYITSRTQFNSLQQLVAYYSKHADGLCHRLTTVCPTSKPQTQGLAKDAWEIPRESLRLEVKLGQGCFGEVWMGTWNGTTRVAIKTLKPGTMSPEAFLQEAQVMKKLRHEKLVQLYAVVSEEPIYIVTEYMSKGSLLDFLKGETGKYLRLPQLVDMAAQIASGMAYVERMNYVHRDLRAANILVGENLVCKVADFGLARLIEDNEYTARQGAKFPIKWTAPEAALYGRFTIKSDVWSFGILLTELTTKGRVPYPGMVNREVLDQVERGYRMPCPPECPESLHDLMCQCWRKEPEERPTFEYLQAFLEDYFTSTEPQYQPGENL
Sequence of UniProt P49760 (P49760 whole entry, looked up): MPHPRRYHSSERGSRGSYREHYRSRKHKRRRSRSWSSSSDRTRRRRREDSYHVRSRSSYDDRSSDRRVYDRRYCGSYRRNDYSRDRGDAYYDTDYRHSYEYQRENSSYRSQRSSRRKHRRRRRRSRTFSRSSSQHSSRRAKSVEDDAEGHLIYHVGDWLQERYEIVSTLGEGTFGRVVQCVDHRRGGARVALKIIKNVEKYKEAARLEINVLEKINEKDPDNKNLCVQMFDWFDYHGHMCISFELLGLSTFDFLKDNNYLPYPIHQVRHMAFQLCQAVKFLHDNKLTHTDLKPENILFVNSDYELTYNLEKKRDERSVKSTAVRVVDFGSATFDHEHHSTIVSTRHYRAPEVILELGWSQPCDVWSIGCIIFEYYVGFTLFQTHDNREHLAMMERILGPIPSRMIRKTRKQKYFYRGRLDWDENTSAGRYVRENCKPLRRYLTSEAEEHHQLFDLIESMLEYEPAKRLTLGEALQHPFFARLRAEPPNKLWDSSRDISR

| Target | kinase activity remaining (inhibitor concentration 0.1 µM) [%] | kinase activity remaining (inhibitor concentration 1 µM) [%] | kinase activity remaining (inhibitor concentration 10 µM) [%] |
| --- | --- | --- | --- |
| JAK2 (UniProt O60674) | 101 | 102 | 79 |
| ERK8 (UniProt Q8TD08) | 96 | 79 | 38 |
| Aurora A | 126 | 102 | 84 |
| IGF-1R | 101 | 108 | 114 |
| CHK2 (UniProt O96017) | 112 | 51 | 9 |
| EPH-B4 | 110 | 106 | 99 |
| HER4 (UniProt Q15303) | 92 | 105 | 99 |
| SRPK1 (UniProt Q96SB4) | 89 | 63 | 19 |
| NEK2a (UniProt P51955) | 108 | 99 | 88 |
| MKK2 (UniProt P36507) | 113 | 108 | 79 |
| SYK (UniProt P43405) | 94 | 98 | 82 |
| MNK1 (UniProt Q9BUB5) | 105 | 103 | 83 |
| RSK2 (UniProt P51812) | 104 | 79 | 50 |
| MARK1 (UniProt Q9P0L2) | 116 | 107 | 93 |
| PHK | 110 | 91 | 86 |
| BTK (UniProt Q06187) | 120 | 118 | 107 |
| Lck (UniProt P06239) | 108 | 95 | 86 |
| TTBK2 (UniProt Q6IQ55) | 122 | 122 | 103 |
| AMPK | 93 | 38 | 9 |
| PKB beta (UniProt P31749) | 100 | 90 | 69 |
| CHK1 (UniProt O14757) | 139 | 109 | 112 |
| IKK epsilon | 98 | 95 | 44 |
| MNK2 (UniProt Q9HBH9) | 111 | 51 | 26 |
| EPH-B1 | 113 | 106 | 106 |
| PAK5 (UniProt Q9P286) | 108 | 101 | 101 |

| Target | kinase activity remaining (inhibitor concentration 0.1 µM) [%] | kinase activity remaining (inhibitor concentration 1 µM) [%] | kinase activity remaining (inhibitor concentration 10 µM) [%] |
| --- | --- | --- | --- |
| SmMLCK | 118 | 112 | 110 |
| PKC gamma | 118 | 110 | 101 |
| PKD1 (UniProt P98161) | 96 | 96 | 48 |
| STK33 (UniProt Q9BYT3) | 105 | 83 | 38 |
| IRR (UniProt P14616) | 99 | 79 | 53 |
| AMPK (hum) | 68 | 21 | 6 |
| MSK1 (UniProt O75582) | 120 | 105 | 99 |
| MARK2 (UniProt Q7KZI7) | 116 | 113 | 95 |
| EPH-B2 | 99 | 110 | 111 |
| MST3 (UniProt Q9Y6E0) | 118 | 109 | 108 |
| RSK1 (UniProt Q15418) | 106 | 100 | 76 |
| Src (UniProt P12931) | 110 | 116 | 100 |
| PAK2 (UniProt Q13177) | 102 | 103 | 93 |
| PRAK (UniProt Q8IW41) | 126 | 67 | 24 |
| p38 delta MAPK | 108 | 103 | 94 |
| MAPKAP-K2 | 24 | 9 | 2 |
| p38 beta MAPK | 118 | 126 | 117 |
| p38 gamma MAPK | 108 | 115 | 97 |
| TIE2 (UniProt Q02763) | 105 | 86 | 88 |
| CK1 delta | 96 | 96 | 92 |
| ROCK 2 | 112 | 96 | 95 |
| MELK (UniProt Q14680) | 123 | 102 | 77 |
| Aurora B | 109 | 99 | 64 |
| EPH-A2 | 90 | 95 | 76 |
| NUAK1 (UniProt O60285) | 112 | 102 | 58 |

| Target | kinase activity remaining (inhibitor concentration 0.1 µM) [%] | kinase activity remaining (inhibitor concentration 1 µM) [%] | kinase activity remaining (inhibitor concentration 10 µM) [%] |
| --- | --- | --- | --- |
| MPSK1 (UniProt O75716) | 117 | 118 | 105 |
| HIPK3 (UniProt Q9H422) | 112 | 108 | 96 |
| PDK1 (UniProt Q15118) | 104 | 107 | 95 |
| MARK4 (UniProt Q96L34) | 107 | 87 | 49 |
| ULK1 (UniProt O75385) | 115 | 89 | 75 |
| GCK (UniProt P35557) | 109 | 89 | 19 |
| HIPK2 (UniProt Q9H2X6) | 123 | 113 | 78 |
| TLK1 (UniProt Q9UKI8) | 113 | 107 | 100 |
| YES1 (UniProt P07947) | 112 | 89 | 55 |
| CDK9-Cyclin T1 (UniProt P50750) | 109 | 96 | 51 |
| MLK3 (UniProt Q16584) | 114 | 102 | 73 |
| SIK2 (UniProt Q9H0K1) | 99 | 86 | 77 |
| ERK1 (UniProt P27361) | 111 | 108 | 112 |
| CAMKK beta | 107 | 87 | 28 |
| FGF-R1 | 95 | 91 | 68 |
| VEGFR1 (UniProt P17948) | 112 | 118 | 65 |
| PKA | 109 | 119 | 108 |
| RIPK2 (UniProt O43353) | 93 | 94 | 39 |
| CDK2-Cyclin A (UniProt P24941) | 111 | 93 | 57 |
| JNK3 (UniProt P53779) | 120 | 104 | 102 |
| PKB alpha (UniProt P31749) | 109 | 97 | 98 |
| CLK2 (UniProt P49760) | 86 | 43 | 9 |
| EPH-A4 | 99 | 103 | 78 |
| PKC alpha | 101 | 113 | 90 |
| SIK3 (UniProt Q9Y2K2) | 98 | 99 | 73 |

| Target | kinase activity remaining (inhibitor concentration 0.1 µM) [%] | kinase activity remaining (inhibitor concentration 1 µM) [%] | kinase activity remaining (inhibitor concentration 10 µM) [%] |
| --- | --- | --- | --- |
| MST2 (UniProt Q13188) | 131 | 135 | 100 |
| MLK1 (UniProt P80192) | 99 | 95 | 60 |
| MEKK1 (UniProt Q13233) | 102 | 109 | 109 |
| GSK3 beta | 126 | 99 | 88 |
| ULK2 (UniProt Q8IYT8) | 109 | 121 | 54 |
| PKC zeta | 115 | 112 | 106 |
| EIF2AK3 (UniProt Q9NZJ5) | 114 | 101 | 73 |
| NEK6 (UniProt Q9HC98) | 109 | 96 | 66 |
| JNK1 (UniProt P45983) | 96 | 93 | 92 |
| IRAK1 (UniProt P51617) | 104 | 77 | 27 |
| DYRK3 (UniProt O43781) | 111 | 84 | 40 |
| JNK2 (UniProt P45984) | 123 | 111 | 107 |
| MKK6 (UniProt P52564) | 95 | 98 | 91 |
| BRK (UniProt Q13882) | 121 | 94 | 92 |
| CAMK1 (UniProt Q14012) | 96 | 97 | 68 |
| IKK beta | 115 | 109 | 101 |
| TESK1 (UniProt Q15569) | 112 | 111 | 101 |
| TTBK1 (UniProt Q5TCY1) | 103 | 104 | 96 |
| ERK2 (UniProt P28482) | 102 | 84 | 81 |
| MARK3 (UniProt P27448) | 113 | 115 | 110 |
| TAK1 | 113 | 109 | 70 |
| SGK1 (UniProt O00141) | 116 | 112 | 112 |
| PIM1 (UniProt P11309) | 93 | 58 | 17 |
